“And” between values parts separate entries of the source, which are not always exact repeats. Equal values may be shown once. The source made the active and inactive calls. Unless noted, no rule for the calls is given here.
What was measured:
[1] = liver-stage malaria parasite growth inhibition, primary screen, cell-based, HepG2, luciferase luminescence, HepG2 viability (AID 624349; in the data active = parasite load remaining mostly below about 12%, no sharp cut-off; inactive = mostly above about 10%;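 also: 100% = mean of DMSO negative control wells on the same plate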); conditions: P. berghei liver stage in HepG2, luciferase luminescence, concentration not given here; parasite load remaining: stronger effect = lower value; viability: measured here: HepG2 viability without parasites
[2] = Cy5 fluorescence interference with SSB-bound oligo, artefact control for HCV NS3 helicase inhibitor project, biochemical, NIH Clinical Collection, E. coli SSB (AID 743268)
[3] = tested on: Hepatitis C virus NS3 helicase; assay: HCV NS3 helicase inhibitors, primary screen, biochemical, fluorescence polarization, NIH Clinical Collection (AID 743270); conditions: NS3 helicase binding to Cy5-dT15 DNA, stronger effect = higher value, concentration not given here
[4] = molecular target: Single-stranded DNA-binding protein (Escherichia coli (strain K12)) (UniProt P0AGE0); assay: E. coli SSB displacement from DNA, counter-screen for HCV NS3 helicase inhibitor project, biochemical, fluorescence polarization, NIH Clinical Collection (AID 743271; in the data active = inhibition above about 28%); conditions: stronger effect = higher value, concentration not given here
[5] = fluorescence interference in NS3h assay format, artefact control for HCV NS3 helicase inhibitor project, biochemical, NIH Clinical Collection (AID 743272); conditions: fluorescence interference counterscreen, stronger effect = lower value;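 also: HCV NS3 helicase with a Cy5 labelled single stranded DNA probe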
[6] = tested on: Neuropilin-2 / VEGF-C interaction (human); assay: inhibitors of NRP2–VEGF-C binding, biochemical, microplate binding format, z-score (AID 743281); conditions: microplate NRP2/VEGF-C binding assay; stronger effect = lower value
[7] = stimulators of nuclear beta-catenin in C2C12, primary screen, imaging, WNT3A-conditioned medium, mouse C2C12, NPC library (AID 1117326; in the data active = nuclear beta-catenin stimulation mostly above about 4.2%, no sharp cut-off; inactive = mostly below about 10%); conditions: stronger effect = higher value
[8] = tested on: Hepatitis C virus NS3 helicase; assay: HCV NS3 helicase inhibitors, primary screen, biochemical, fluorescence polarization, LOPAC1280 library (AID 687035; in the data active = inhibition above about 37%); conditions: Purified HCV NS3 helicase, Cy5-dT15 ssDNA binding fluorescence polarization; stronger effect = higher value; concentration not given here
[9] = Cy5 fluorescence quenching or enhancement artefacts, artefact control for HCV NS3 helicase inhibitor project, biochemical, LOPAC1280 (AID 687037); conditions: Cy5-DNA-NS3h complex fluorescence interference counterscreen

Compound | parasite load remaining [1] | viability [1] | fluorescence ratio [2] | inhibition [3] | inhibition [4] | fluorescence ratio [5] | outcome [6] | nuclear beta-catenin stimulation ([7]; at 10 µM) | nuclear beta-catenin stimulation ([7]; stimulation, at 2 µM) [%] | z-score [6] | inhibition [8] | fluorescence ratio (interference) [9]
O=C(O)CCNC(=O)c1ccc(N=Nc2ccc(O)c(C(=O)O)c2)cc1 | 105% (inactive) and 63.3% (inactive) | 90.8% and 75.1% | 0.93 (inactive) | -2.84% (inactive) | 1.97% (inactive) | 0.94 (inactive) | inactive | 0.8% (inactive) | 0.3 |  |  | 
Cc1ccsc1C(=CCCN1CCC[C@@H](C(=O)O)C1)c1sccc1C | 111% (inactive) | 71.9% | 0.99 (inactive) | -2.77% (inactive) | 3.75% (inactive) | 0.96 (inactive) |  | 1.8% (inactive) | 0.9 | 1.77 (inactive) |  | 
CC(C)c1ccc2oc3nc(N)c(C(=O)O)cc3c(=O)c2c1 | 196% (inactive) | 67.7% | 1.01 (inactive) | 2.77% (inactive) | 6.06% (inactive) | 0.99 (inactive) |  | 0.2% (inactive) | -1.6 | 0.737 (inactive) |  | 
CN1CCN2c3ccccc3Cc3ccccc3C2C1 (configuration not stated) | 78.7% (inactive) and 106% (inactive) and 104% (inactive) |  |  |  |  |  |  | 0.3% (inactive) | -0.9 |  | -3% (inactive) | 0.9 (inactive)
COc1ccc(CN2CCN(C(c3ccc(F)cc3)c3ccc(F)cc3)CC2)c(OC)c1OC | 0.425% (inactive) and 2.35% (inactive) | 59.6% and 66% | 1 (inactive) | 1.19% (inactive) | 7.6% (inactive) | 0.91 (inactive) |  | 8.4% (inactive) | 5.6 | 0.136 (inactive) |  | 
Cn1c(NCCN(CCO)CCCc2ccc([N+](=O)[O-])cc2)cc(=O)n(C)c1=O | 109% (inactive) and 18.9% (inactive) | 77.5% and 73.5% | 0.99 (inactive) | 0.4% (inactive) | 1.44% (inactive) | 0.97 (inactive) |  | 0.1% (inactive) | 0.3 | 0.0586 (inactive) |  | 
CN1[C@@H]2CC[C@H]1CC(OC(=O)c1c[nH]c3ccccc13)C2 (some centres not stated) | 118% (inactive) and 21.9% (inactive) | 102% and 67.5% | 1.02 (inactive) | -3.56% (inactive) | -3.95% (inactive) | 0.9 (inactive) |  | 1.1% (inactive) | 1.6 | -0.714 (inactive) |  | 
CC(C)(C#N)c1cc(Cn2cncn2)cc(C(C)(C)C#N)c1 | 73.5% (inactive) and 47.4% (inactive) | 67.1% and 158% | 0.93 (inactive) | -0.22% (inactive) | 1.18% (inactive) | 0.92 (inactive) |  | 0.3% (inactive) | 1.7 | 1.38 (inactive) |  | 
CC(Cc1ccccc1)(NC(=O)CN)c1ccccc1 (configuration not stated) | 118% (inactive) | 74.8% | 1.07 (inactive) | 5.15% (inactive) | 6.83% (inactive) | 1.03 (inactive) |  | 0.8% (inactive) | 0 | 1.57 (inactive) |  | 
CCC1=C(C)CN(C(=O)NCCc2ccc(S(=O)(=O)NC(=O)NC3CCC(C)CC3)cc2)C1=O (configuration not stated) | 156% (inactive) and 92.3% (inactive) and 45.4% (inactive) | 98.1% and 72.7% and 68.5% | 0.97 (inactive) | -1.09% (inactive) | 0.39% (inactive) | 0.96 (inactive) |  | 1% (inactive) | -1.7 | 1.17 (inactive) |  | 
Cc1ccc(NC(=O)c2ccc(CN3CCN(C)CC3)cc2)cc1Nc1nccc(-c2cccnc2)n1 | 17.1% (inactive) and 60.3% (inactive) | 65.9% and 227% |  |  |  |  |  | 7.1% (inactive) | -0.1 | -0.734 (inactive) |  | 
CCCN1CCCC[C@H]1C(=O)Nc1c(C)cccc1C | 68.8% (inactive) | 69.6% | 0.98 (inactive) | -5.46% (inactive) | -2.76% (inactive) | 0.92 (inactive) |  | 0.3% (inactive) | -1.3 | 0.543 (inactive) |  | 
CNS(=O)(=O)Cc1ccc2[nH]cc(CCN(C)C)c2c1 | 108% (inactive) and 29.1% (inactive) | 93.1% and 65.5% | 1.05 (inactive) | 5.94% (inactive) | 6.06% (inactive) | 1.03 (inactive) |  | 0.9% (inactive) | 0.4 | 0.0332 (inactive) |  | 
CC1(C)S[C@@H]2[C@H](N=CN3CCCCCC3)C(=O)N2[C@H]1C(=O)O | 101% (inactive) | 79.6% | 1.06 (inactive) | -1.98% (inactive) | -4.72% (inactive) | 1.04 (inactive) |  | 0.4% (inactive) | 0.8 | -0.418 (inactive) |  | 
CC(C)(C)C(O)/C=C/c1ccc2c(c1)OCO2 (configuration not stated) | 76% (inactive) | 68% | 0.94 (inactive) | -4.59% (inactive) | -2.76% (inactive) | 0.88 (inactive) |  | 0% (inactive) | 1.5 | -0.389 (inactive) |  | 

— PubChem BioAssay
